Experiment [1] can be described thus: Cell Viability - LYMP2-001 (AID 921). Note: nearly all actives have a fitted effect of over 70% in size. Note: potency is the fitted concentration of half-maximal effect. The method, boiled down: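 CellTiter-Glo luminescence (intracellular ATP) after 24 hr compound exposure at 37 C, 2500 lymphoblastoid cells/well in complete medium. AC50 fitted with standard Hill equation; tetraoctylammonium bromide positive control.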
Experiment [2] in a line: MultiTox-Fluor Cytotoxicity Assay - LYMP1-001 - Dead Cells (AID 946). Note: potency is the fitted concentration of half-maximal effect. The method, boiled down:
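Cytotoxicity as increased dead-cell protease fluorescence (bis-AAF-R110, 485/520 nm), read 60 min after MultiTox-Fluor reagent. Human lymphoblastoid line exposed 16 h; Hill-fitted AC50, with DMSO as 0% and 15 uM tetraoctylammonium bromide as 100%.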

Experiment [3] is described as follows: MultiTox-Fluor Cytotoxicity Assay - LYMP1-001 - Live Cells (AID 947). Note: potency is the fitted concentration of half-maximal effect.
Experiment [4] in a line: Cell Viability - LYMP1-002 - Assay at 16 hr (AID 948). Note: potency is the fitted concentration of half-maximal effect. The procedure, abridged: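 LYMP1-002 human lymphoblastoid cells, 2500/well; 5 hr 37 C; cpd 16 hr 37 C; CellTiter-Glo 30 min RT; luminescence (ATP). Concentration-response, Hill-fit AC50. Pos ctrl tetraoctylammonium bromide.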
Experiment [5] can be described thus: MultiTox-Fluor Cytotoxicity Assay - LYMP1-002 - Live Cells (AID 955).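 Note: cells exposed to compound for 16 hours.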 Note: potency is the fitted concentration of half-maximal effect. The procedure, abridged: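 In this qHTS viability format, lymphoblastoid cells (LYMP1-002, human) received compound for 16 hr at 37 C. Fluorogenic GF-AFC cleavage by viable cells was detected at 405/510 nm after 1 h at room temperature.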
Experiment [6] is described as follows: MultiTox-Fluor Cytotoxicity Assay - LYMP1-002 - Dead Cells (AID 960). Note: nearly all actives have a fitted effect of over 60% in size. Note: potency is the fitted concentration of half-maximal effect. The method, boiled down: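 Concentration-dependent increases in membrane-leaked protease activity are quantified in LYMP1-002 cells after 16 hr treatment; values are normalized against DMSO and tetraoctylammonium bromide (15 uM) controls and AC50 derived by Hill modeling.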
The nature of experiment [7]: MultiTox-Fluor Cytotoxicity Assay - LYMP1-003 - Dead Cells (AID 961). Note: nearly all actives have a fitted effect of over 70% in size. Note: potency is the fitted concentration of half-maximal effect. The procedure, abridged:
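Dead-cell protease release, detected as bis-AAF-R110 fluorescence at 485/520 nm, was measured in LYMP1-003 cells after 16 h compound treatment at 37 C. AC50 values came from Hill-modeled qHTS curves normalized to DMSO (0%) and 15 uM tetraoctylammonium bromide (100%).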

A short description of experiment [8]: MultiTox-Fluor Cytotoxicity Assay - LYMP1-003 - Live Cells (AID 962).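 Note: cells exposed to compound for 16 hours at 37 °C.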 Note: potency is the fitted concentration of half-maximal effect. The method, boiled down: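 Human lymphoblastoid line LYMP1-003 in complete culture medium, treated 16 hr with titrated compounds. Viable cells quantified via cell-permeant GF-AFC substrate fluorescence; AC50 derived by Hill fitting.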
Experiment [9] in a line: Cell Viability - LYMP1-003 - Assay at 24 hr (AID 963). Note: potency is the fitted concentration of half-maximal effect. The procedure, abridged: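 The lymphoblastoid line was treated with titrated compounds for 24 hours, and viable cell number estimated from luciferase-based ATP luminescence.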
A short description of experiment [10]: Cell Viability - LYMP1-003 - Assay at 40 hr (AID 964). Note: nearly all actives have a fitted effect of over 60% in size. Note: potency is the fitted concentration of half-maximal effect. The procedure, abridged: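 Acute toxicity is scored as a concentration-dependent loss of intracellular ATP in LYMP1-003 cells (2500/well, complete medium) after 40 hr at 37 C, measured by CellTiter-Glo luminescence; AC50 values derive from standard Hill modelling.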
Experiment [11] is described as follows: Cell Viability - LYMP2-003 (AID 965).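 Note: cells exposed to compounds for 24 h before reading; nearly all actives have a fitted effect of over 50% in size.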 Note: potency is the fitted concentration of half-maximal effect. The procedure, abridged: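 CellTiter-Glo luminescence (cellular ATP) after 24 h compound exposure at 37 C in complete medium; 2500 cells/well, 5 h settling beforehand. Concentration-response fitted to standard Hill equation for AC50. Tetraoctylammonium bromide served as positive control.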
Experiment [12] in a line: Cell Viability - LYMP2-004 (AID 966). Note: nearly all actives have a fitted effect of over 65% in size. Note: potency is the fitted concentration of half-maximal effect. The method, boiled down: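 Viable-cell number estimated from ATP luminescence (CellTiter-Glo) in 2500 human lymphoblastoid cells/well after 24 hr at 37 C with compound. AC50 fitted to the standard Hill equation.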
Experiment [13] in a line: Cell Viability - LYMP2-005 (AID 967). Note: potency is the fitted concentration of half-maximal effect. The procedure, abridged:
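Steps: seed 2500 LYMP2-005 cells/well, incubate 5 h at 37 C, add compound, incubate 24 h at 37 C, add CellTiter-Glo, wait 30 min at RT, read luminescence. Concentration-response data fitted to Hill equation for AC50.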

Experiment [14] is described as follows: Confirmation and Secondary Assay for Modulators of Hemoglobin Beta Chain Splicing at IVS2 705 locus (AID 930).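 Note: HeLa cells stably expressing the EGFP-705 splicing reporter; GFP fluorescence per well restored by corrected splicing of the IVS2-705 intron in EGFP; series mostly up to about 46 µM.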 The procedure, abridged:
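Read-out: total peak GFP fluorescence per well (488 nm excitation, 500-520 nm emission) by laser-scanning cytometry. Cells: HeLa EGFP-705 splicing reporter, 2 days compound exposure in Optimem/2% FCS.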

In experiment [15] the target is Pyruvate kinase (Leishmania mexicana) (UniProt Q27686). The experiment can be described thus: qHTS Validation Assay for Inhibitors of Leishmania Mexicana Pyruvate Kinase (AID 945). The method, boiled down:
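Luminescent ATP detection (PKLight) after a 1 h room-temperature reaction of 0.2 nM LmPYK E451W mutant with 0.5 mM PEP and 0.1 mM ADP at pH 7.2. Activity is normalized to DMSO-only control wells.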
(In general: Quantitative high-throughput screening tests each substance at several concentrations.)

Experiment [16] deals with Pyruvate kinase PKM (Homo sapiens) (UniProt P14618). The experiment can be described thus: qHTS Assay for Activators of Human Muscle Pyruvate Kinase (AID 954; active = well fitted curve in the direction sought with a large enough effect, not every such curve was filed as active). The procedure, abridged: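 ATP production by PKM2 detected via luciferase luminescence after 1 h room-temperature reaction (0.1 nM enzyme, PEP at Km 0.5 mM, ADP 0.1 mM, pH 7.2 imidazole buffer). Inhibition scaled to no-enzyme control; activation referenced to 0.3 nM enzyme wells.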
Sequence of Pyruvate kinase PKM (Homo sapiens) (P14618 whole entry, looked up): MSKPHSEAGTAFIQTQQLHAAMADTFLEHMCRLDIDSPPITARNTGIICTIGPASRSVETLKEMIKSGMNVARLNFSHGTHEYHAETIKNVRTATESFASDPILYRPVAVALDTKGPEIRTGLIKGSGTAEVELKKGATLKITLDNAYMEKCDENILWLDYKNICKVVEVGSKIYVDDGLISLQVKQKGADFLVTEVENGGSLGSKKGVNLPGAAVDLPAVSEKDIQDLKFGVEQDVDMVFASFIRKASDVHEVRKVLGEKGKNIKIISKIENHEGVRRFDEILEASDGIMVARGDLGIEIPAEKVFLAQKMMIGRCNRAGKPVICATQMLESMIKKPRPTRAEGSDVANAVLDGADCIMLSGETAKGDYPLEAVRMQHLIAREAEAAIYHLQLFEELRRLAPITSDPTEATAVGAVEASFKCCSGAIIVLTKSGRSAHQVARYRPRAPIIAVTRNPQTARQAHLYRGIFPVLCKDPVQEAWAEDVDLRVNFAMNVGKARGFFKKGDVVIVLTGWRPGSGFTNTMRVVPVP

Inconclusive results are not listed. The source made the active and inactive calls. Unless noted, calls come from the whole dose curve; as a rule, active = well fitted curve in the direction sought with a large enough effect; inconclusive = small, poorly fitted or top-dose-only effect, or another doubt; inactive = no such curve, though single readings can be large; an effect the other way counts as inactive or inconclusive.

Sequence of Pyruvate kinase (Leishmania mexicana) (Q27686 2-499 E452W): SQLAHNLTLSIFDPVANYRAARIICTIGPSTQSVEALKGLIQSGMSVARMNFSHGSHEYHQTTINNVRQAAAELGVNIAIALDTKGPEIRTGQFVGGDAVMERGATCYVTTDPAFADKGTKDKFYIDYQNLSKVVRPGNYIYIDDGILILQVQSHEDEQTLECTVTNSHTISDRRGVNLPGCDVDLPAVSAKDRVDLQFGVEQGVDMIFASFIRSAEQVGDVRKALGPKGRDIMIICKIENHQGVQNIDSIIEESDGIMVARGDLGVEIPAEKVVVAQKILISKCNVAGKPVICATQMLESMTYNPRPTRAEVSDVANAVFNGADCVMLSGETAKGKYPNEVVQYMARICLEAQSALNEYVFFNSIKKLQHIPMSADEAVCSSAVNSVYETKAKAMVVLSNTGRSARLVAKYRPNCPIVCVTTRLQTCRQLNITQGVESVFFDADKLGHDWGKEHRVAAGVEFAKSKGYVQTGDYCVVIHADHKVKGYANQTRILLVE

For `COc1cccc2c1C(=O)c1c(O)c3c(c(O)c1C2=O)C[C@@](O)(C(=O)CO)C[C@@H]3O[C@H]1C[C@H](N)[C@H](O)[C@H](C)O1`, the Potency in [1] was 0.501 µM (active); in [2], 2.51 µM (active); in experiment [3], 1.58 µM (active); in experiment [4], 3.16 µM (active); in experiment [5], 5.01 µM (active); in experiment [6], 3.16 µM (active). The Potency in [7] is 6.31 µM (active); in experiment [8], 0.794 µM (active); in experiment [9], 1.26 µM (active); in [10], 0.398 µM (active); in experiment [11], 0.501 µM (active); in experiment [12] it was 0.501 µM (active). Besides, in experiment [13], the Potency is 0.398 µM (active).

Turning to `CC/C(=C(/CC)c1ccc(O)cc1)c1ccc(O)cc1`, the Potency entry in [1], in experiment [3], in experiment [4], in experiment [5], in [7] and in [8] was “inactive” in each case. For the same compound, the Potency entry in experiment [9], in [11], in experiment [12] and in experiment [13] was “inactive” throughout. In addition, in [14], the outcome was inactive.

As for `CN(C)/N=N/c1nc[nH]c1C(N)=O`, the Potency entry in [1], in experiment [2], in experiment [3], in experiment [4], in experiment [5] and in experiment [6] was “inactive” each time. Further, the Potency entry in experiment [7], in experiment [8], in experiment [9], in experiment [10], in [11] and in experiment [12] was “inactive” each time. The Potency entry in experiment [13] is “inactive”. The call in experiment [14] was inactive.

In the case of `Nc1ccc(C(=O)O)cc1`, the Potency result in [1], in [2], in experiment [4], in [5], in [6] and in experiment [7] was “inactive” in each case. For the same compound, the Potency result in experiment [8], in experiment [9], in experiment [10], in experiment [11], in [12] and in [13] was “inactive” in each case. The compound was called inactive in experiment [14].

For `C[C@]12CC[C@@H]3c4ccc(O)cc4CC[C@H]3[C@@H]1CC[C@@H]2O`, the result in experiment [15] and in experiment [16] was inactive. The Potency result in experiment [2], in [3], in experiment [4], in experiment [5], in [7] and in experiment [8] was “inactive” throughout. The Potency entry in [9], in experiment [10], in [11], in [12] and in experiment [13] was “inactive” in each case.

`CCN(CCCCOC(=O)c1ccc(OC)c(OC)c1)C(C)Cc1ccc(OC)cc1` (stereo unspecified): the outcome in experiment [14] was inactive.

For the compound `CN(C(=O)CN(CCO)CC(=O)N(C)C(C)(C)Cc1ccccc1)C(C)(C)Cc1ccccc1`, the result in [14] was inactive.

The values above are taken from PubChem BioAssay (NCATS).
